The record followed here is PubChem BioAssay (Tox21).

The structures appear in SMILES notation. Inconclusive results are not listed. Activity calls are given as the source filed them. Unless noted, calls come from the whole dose curve; as a rule, active = well fitted curve in the direction sought with a large enough effect in the repeat runs; inconclusive = weak or mixed curves; inactive = no such curve, though single readings can be large; an effect the other way counts as inactive or inconclusive.

The nature of experiment [1]: qHTS assay to identify small molecule antagonists of the estrogen related receptor (ERR) signaling pathway - cell viability counter screen (AID 1224818). Note: series mostly up to about 46 µM. The method in brief:
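Multiplexed counter screen to separate cytotoxic compounds from true ERR modulators. ERR cells received DMSO-dissolved compounds after a 6 h pre-incubation, were exposed 17.5 h at 37 C, then assayed with CellTiter-Fluor fluorescence.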
For orientation: In qHTS, concentration-response curves come from the screen itself.

The nature of experiment [2]: qHTS assay to identify small molecule antagonists of the estrogen related receptor (ERR) signaling pathway (AID 1224819; note: nearly all actives have a fitted effect of over 50% in size; note: potency is the fitted concentration of half-maximal effect). In outline:
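Seed ERR cells 2,000/well; rest 6 h at 37 C/5% CO2; pin compounds in DMSO; incubate 18 h at 37 C; add One-Glo; wait 30 min at room temperature; measure luminescence.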

A short description of experiment [3]: qHTS assay to identify small molecule agonists of the estrogen related receptor (ERR) signaling pathway (AID 1224820). In outline: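 ERR reporter cells (NTP line) plated 2,000/well, incubated 6 h at 37 C/5% CO2, then pinned with compounds in DMSO and held 18 h at 37 C. One-Glo added; luminescence read after 30 min at room temperature.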
Experiment [4] concerns estrogen-related receptor alpha (ERRalpha) with PGC-1alpha coactivator, human. The experiment can be described thus: qHTS assay to identify small molecule antagonists of the estrogen related receptor signaling pathway with the pleiotropic PPARgamma coactivator (PGC) (AID 1224821; calls by dose curve; note: nearly all actives have a fitted effect of over 50% in size; note: potency is the fitted concentration of half-maximal effect). In outline: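 Cells engineered for PGC/ERR signalling (line from NTP) were plated 6 h at 37 C/5% CO2, then exposed to DMSO-dissolved compound for 18 h at 37 C. Luciferase activity was read by One-Glo luminescence after 30 min at room temperature.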

Experiment [5] can be described thus: qHTS assay to identify small molecule antagonists of the estrogen related receptor signaling pathway with the pleiotropic PPARgamma coactivator (PGC) cell viability counter screen (AID 1224822; note: series mostly up to about 46 µM). The method in brief: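 Cells: PGC/ERR, 2,000/well, 1536-well format. Pre-incubation 6 h, 37 C/5% CO2. Compound exposure 17.5 h, 37 C. Detection: CellTiter-Fluor, 30 min, fluorescence.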

A short description of experiment [6]: qHTS assay to identify small molecule agonists of the estrogen related receptor signaling pathway with the pleiotropic PPARgamma coactivator (PGC) (AID 1224823). Note: potency is the fitted concentration of half-maximal effect. In outline: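 PGC/ERR reporter cells were seeded, rested 6 h at 37 C/5% CO2, then exposed to compounds in DMSO by pin transfer for 18 h at 37 C. Luciferase activity was read as luminescence after One-Glo reagent and 30 min at room temperature.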

For the compound `Nc1nc(Cl)nc2c1ncn2[C@@H]1O[C@H](CO)C(O)[C@H]1O` (some centres not stated), the Potency result in experiment [1], in experiment [2], in experiment [3], in experiment [4] and in experiment [5] was “inactive” in each case. Further, in experiment [6], the Potency is 1.23 µM (active).

With `Cc1cc(Cn2cnc3c2C[C@@H](C(=O)O)N(C(=O)C(c2ccccc2)c2ccccc2)C3)ccc1N`, the Potency result in experiment [1], in experiment [2], in experiment [3], in experiment [4], in experiment [5] and in experiment [6] was “inactive” in each case.

Regarding `CCCCCCCCCCCCCCCC(=O)OC(CC(=O)O)C[N+](C)(C)C` (configuration not stated), the Potency entry in experiment [1], in experiment [2], in experiment [3], in experiment [4], in experiment [5] and in experiment [6] was “inactive” in each case.

As to `CCSC(=N)N`, the Potency entry in experiment [1], in experiment [2], in experiment [3], in experiment [4], in experiment [5] and in experiment [6] was “inactive” throughout.

As for `O=C(O)c1cc2cc(Cc3cccnc3)ccc2o1`, the Potency entry in experiment [1], in experiment [2], in experiment [3], in experiment [4], in experiment [5] and in experiment [6] was “inactive” throughout.

On to `O=C(OCCN1CCOCC1)C1(c2ccccc2)CCCCC1`, for which the Potency result in experiment [1], in experiment [2], in experiment [3], in experiment [4], in experiment [5] and in experiment [6] was “inactive” in each case.

As for `O=C1CCC(c2ccc(-n3ccnc3)cc2)=NN1`, the Potency entry in experiment [1], in experiment [2], in experiment [3], in experiment [4], in experiment [5] and in experiment [6] was “inactive” throughout.

`CNCCNS(=O)(=O)c1cccc2cnccc12`: the Potency entry in experiment [1], in experiment [3], in experiment [5] and in experiment [6] was “inactive” each time. Also, the Potency in experiment [2] was 21.1 µM (active); in experiment [4] it was 9.08 µM (active).

`CC(C)C[C@H](NC(=O)C1OC1C(=O)O)C(=O)NCCCCN=C(N)N` (some centres not stated): the Potency result in experiment [1], in experiment [2], in experiment [3], in experiment [4], in experiment [5] and in experiment [6] was “inactive” throughout.

As to `COc1ccc2c(c1)CCC1C2CC[C@@]2(C)C1CC[C@@H]2NCCCCCCN1C(=O)C=CC1=O` (some centres not stated), the Potency entry in experiment [1], in experiment [2], in experiment [3], in experiment [4], in experiment [5] and in experiment [6] was “inactive” throughout.

On to `CC(=O)N[C@H](C(=O)O)C(C)(C)SN=O`, for which the Potency result in experiment [1], in experiment [2], in experiment [3], in experiment [4], in experiment [5] and in experiment [6] was “inactive” each time.

For `[N-]=[N+]=Nc1ccc(C(=O)CSC[C@H](NC(=O)CC[C@H](N)C(=O)O)C(=O)NCC(=O)O)cc1`, the Potency entry in experiment [1], in experiment [3], in experiment [4], in experiment [5] and in experiment [6] was “inactive” each time. Also, in experiment [2], the Potency was 0.552 µM (active).

For the compound `COc1ccc(-c2ccc(N)[n+](CCCC(=O)O)n2)cc1`, the Potency entry in experiment [1], in experiment [2], in experiment [3], in experiment [4], in experiment [5] and in experiment [6] was “inactive” in each case.

On to `CC1CCN(CC[C@H]2CCCN2S(=O)(=O)c2cccc(O)c2)CC1`, for which the Potency result in experiment [1], in experiment [2], in experiment [3], in experiment [4], in experiment [5] and in experiment [6] was “inactive” throughout.

Regarding `Oc1ccc(C2CNCc3sccc32)cc1O` (configuration not stated), the Potency result in experiment [1], in experiment [2], in experiment [3], in experiment [4], in experiment [5] and in experiment [6] was “inactive” throughout.

For the compound `O=C(O)c1cc(=O)c2c(Cl)cc(Cl)cc2[nH]1`, the Potency result in experiment [1], in experiment [2], in experiment [3], in experiment [4], in experiment [5] and in experiment [6] was “inactive” each time.

With `O=C(O)CC1CCCc2ccccc2C1O` (configuration not stated), the Potency entry in experiment [1], in experiment [2], in experiment [3], in experiment [4], in experiment [5] and in experiment [6] was “inactive” each time.

For `CCN1/C(=C/C(C)=O)Sc2ccc(OC)cc21`, the Potency result in experiment [1], in experiment [3], in experiment [5] and in experiment [6] was “inactive” throughout. Besides, the Potency in experiment [2] is 11.9 µM (active); in experiment [4], 5.11 µM (active).

With `O=[N+]([O-])c1cccc2c(Br)[nH]nc12`, the Potency entry in experiment [1], in experiment [2], in experiment [3], in experiment [4], in experiment [5] and in experiment [6] was “inactive” throughout.

Consider `CC(C)(C)c1onc(OCP(=O)(O)O)c1CC(N)C(=O)O` (configuration not stated), for which the Potency result in experiment [1], in experiment [2], in experiment [3], in experiment [4], in experiment [5] and in experiment [6] was “inactive” in each case.

As to `CNC(=O)[C@H]1O[C@@H](n2cnc3c(NCc4ccc(N)cc4)ncnc32)[C@H](O)C1O` (some centres not stated), the Potency result in experiment [1], in experiment [2], in experiment [3], in experiment [4], in experiment [5] and in experiment [6] was “inactive” throughout.

Take `NC(Cc1cccc(-c2ccccc2CP(=O)(O)O)c1)C(=O)O` (configuration not stated): the Potency result in experiment [1], in experiment [2], in experiment [3], in experiment [4], in experiment [5] and in experiment [6] was “inactive” in each case.

As to `C[N+](C)(C)CC=O`, the Potency entry in experiment [1], in experiment [2], in experiment [3], in experiment [4], in experiment [5] and in experiment [6] was “inactive” in each case.

For the compound `NC[C@@H]1O[C@H](c2ccccc2)Cc2c1ccc(O)c2O`, the Potency result in experiment [1], in experiment [2], in experiment [3], in experiment [4], in experiment [5] and in experiment [6] was “inactive” each time.

Take `CC(=O)N[C@@H](Cc1c[nH]c2ccccc12)C(=O)OCc1cc(C(F)(F)F)cc(C(F)(F)F)c1`: the Potency entry in experiment [1], in experiment [2], in experiment [3], in experiment [4], in experiment [5] and in experiment [6] was “inactive” each time.

With `Cc1ccc([N+](=O)[O-])cc1S(=O)(=O)N(C)C`, the Potency entry in experiment [1], in experiment [2], in experiment [3], in experiment [4], in experiment [5] and in experiment [6] was “inactive” throughout.

With `CCCn1c(=O)c2c(ncn2C)n(CCC)c1=O`, the Potency entry in experiment [1], in experiment [2], in experiment [3], in experiment [4], in experiment [5] and in experiment [6] was “inactive” each time.

For the compound `O=C(O)/C(=C/c1c(C(=O)O)[nH]c2cc(Cl)cc(Cl)c12)c1ccccc1`, the Potency entry in experiment [1], in experiment [2], in experiment [3], in experiment [4], in experiment [5] and in experiment [6] was “inactive” throughout.

Take `NC(CCCP(=O)(O)O)C(=O)O` (configuration not stated): the Potency result in experiment [1], in experiment [2], in experiment [3], in experiment [4], in experiment [5] and in experiment [6] was “inactive” each time.

For the compound `CC(C)[C@@H]1CC[C@@H](C)C[C@@H]1P(=O)(c1ccccc1)c1ccccc1`, the Potency entry in experiment [1], in experiment [2], in experiment [3], in experiment [4], in experiment [5] and in experiment [6] was “inactive” throughout.

For `CN1CCN(c2nc3cc(C(F)(F)F)ccc3n3cccc23)CC1`, the Potency entry in experiment [1], in experiment [2], in experiment [3], in experiment [4], in experiment [5] and in experiment [6] was “inactive” each time.

Consider `CC1CNCCN1S(=O)(=O)c1cccc2cnccc12` (configuration not stated), for which the Potency entry in experiment [1], in experiment [2], in experiment [3], in experiment [4], in experiment [5] and in experiment [6] was “inactive” throughout.
